Assay results taken from PubChem BioAssay (Tox21).
Inconclusive results are not listed. Values without a mark were called inactive. The source made the active and inactive calls. The call rests on the fitted dose curve; in most records, active means well fitted activation curve with a large enough effect in the repeat runs; inconclusive means weak or mixed curves; inactive means flat fitted curve, though single readings scatter.

experiment: A CellTox Green Cytotoxicity Assay to monitor cytotoxicity in HEK293 cells - 16 hour (AID 1224888); conditions: CellTox Green fluorescence; series mostly up to 76.8 µM; activity change: at the top concentration; further: nearly all actives have a fitted effect of over 35% in size
From the text: National Center for Advancing Translational Sciences [NCATS]
NIH Chemical Genomics Center [NCGC]
U.S. Environmental Protection Agency [EPA]
National Institutes of Environmental Health Sciences [NIEHS]
National Toxicology Program [NTP]
Cell-based models are critical for drug discovery. Determining the natural cytotoxic effects resulting from test compounds is an essential research activity. A CellTox Green Cytotoxicity Assay to monitor cytotoxicity in real time of continues cell culture during 40 hours of the compound treatment was used to screen Tox21 10K library compounds in Hek293 cells. CellTox Green Cytotoxicity Assay is a nonlytic, homogeneous, biofluorescent method to measure cytotoxicity in cell culture after experimental manipulation. The assay system uses a proprietary asymmetric cyanine dye that is excluded from viable cells but preferentially stains the dead cell's DNA. […] Viable cells produce no appreciable increases in fluorescence. Therefore, the fluorescence signal produced by the binding interaction with dead cell DNA is proportional to cytotoxicity.
The mixture of Hek293 cell suspension and reagents were dispensed at 600cells/6 ul/well in 1536-well tissue culture treated black solid bottom plates using a Multidrop dispenser. After the assay plates were incubated at a 37 C/5% CO2 incubator for 5 hours, 23 nL of compounds dissolved in DMSO, positive and negative controls was transferred to the assay plate by a pintool work station. The plates were incubated at 37 C for 40 hours. The fluorescence intensity were measured at 0h, 8h, 16h, 24h, 32h and 40h time points using ViewLux plate reader during compound treatment.
On the % scale 0 is the no-effect control and ±100 the full control effect.

Structure (SMILES) | activity change | Potency
COc1ccccc1OCC(O)CN1CCN(CC(=O)Nc2c(C)cccc2C)CC1 (stereo not given) | -2.39% [at 35.3 µM, active compounds read high] | –
CCCN1CCCC[C@H]1C(=O)Nc1c(C)cccc1C | 0.358% [at 35.3 µM, active compounds read high] | –
CCn1ccnc1CC1COc2ccccc2O1 (stereo not given) | -1.8% [at 35.3 µM, active compounds read high] | –
Nc1cc(=O)[nH]c(N)n1 | -1.67% [at 35.3 µM, active compounds read high] | –
O=C(O)CNC(=O)c1ccc([N+](=O)[O-])cc1 | 4.86% | –
CN(C)CCCNCCCN(C)C | -2.21% | –
COC(=O)c1cc(C(=O)OC)cc(S(=O)(=O)O)c1 | -6.17% | –
O=[N+]([O-])c1ccc(F)cc1F | 0.478% | –
O=C(O)c1ccccc1OP(=O)(O)O | 2.66% [at 35.3 µM, active compounds read high] | –
O=C[C@H](O)[C@@H](O)[C@H](O)[C@H](O)CO | -12.1% | –
CCN(CC)CCOCCOC(=O)C1(c2ccccc2)CCCC1 | 1.55% [at 35.3 µM, active compounds read high] | –
CCc1nccnc1CC | -4.2% [at 15.8 µM, active compounds read high] | –
OCCCC1CCCCC1 | -11.3% | –
NS(=O)(=O)c1cc(C(=O)NN2C[C@H]3[C@H]4CCC(C4)[C@H]3C2)ccc1Cl | 0.833% [at 35.3 µM, active compounds read high] | –
CC(C)NCCCC1(C(N)=O)c2ccccc2-c2ccccc21 | -5.48% [at 35.3 µM, active compounds read high] | –
O=C(O)CCCl | -10.5% | –
O=C1CCCC(=O)C1 | -1.25% | –
CC/C=C\CCOC(C)=O | -5.07% | –
O=c1cc(CO)occ1O | 14.8% [at 35.3 µM, active compounds read high] | –
CCO/C([O-])=N/c1c[n+](N2CCOCC2)no1 | -3.28% [at 35.3 µM, active compounds read high] | –

Structure (SMILES) | activity change | Potency
CN1CC(=O)NC1=N | 1.5% [at 35.3 µM, active compounds read high] | –
CO[Si](CCCOCC1CO1)(OC)OC (stereo not given) | – | inactive
NC(=O)c1cn(Cc2c(F)cccc2F)nn1 | 1.25% [at 35.3 µM, active compounds read high] | –
CC(C(=O)O)c1ccc(CC2CCCC2=O)cc1 (stereo not given) | -3.43% [at 35.3 µM, active compounds read high] | –
O=C(c1ccccc1)C1CCCCC1 | 7.39% | –
Cc1cnc(NS(=O)(=O)c2ccc(N)cc2)nc1 | -3.61% [at 35.3 µM, active compounds read high] | –
NC(=O)COCCN1CCN(C(c2ccccc2)c2ccc(Cl)cc2)CC1 (stereo not given) | -3.38% [at 35.3 µM, active compounds read high] | –
NC(=O)c1ccc([N+](=O)[O-])cc1 | 21.4% | –
O=S(O)CO | 11.8% | –
CCCCNC(=O)NCCCC | 0.553% | –
CC(C)CNCC(C)C | 22.2% | –
Brc1c(NC2=NCCN2)ccc2nccnc12 | -12% [at 35.3 µM, active compounds read high] | –
CCN1CCC[C@H]1CNC(=O)c1c(O)c(Cl)cc(Cl)c1OC | -1% [at 35.3 µM, active compounds read high] | –
CC1(C)CO[C@@H](CC(=O)O)CN1 | -7.9% [at 35.3 µM, active compounds read high] | –
CC(=O)OC/C=C(\C)CC/C=C(\C)CCC=C(C)C | – | inactive
CCCCCSCCCCC | -10.6% | –
CC(C)(O)C#CC(C)(C)O | 0.0328% | –
CCOC(=O)C(=O)OCC | -0.41% | –
Nc1nc2c(ncn2COC(CO)CO)c(=O)[nH]1 | -5.32% [at 35.3 µM, active compounds read high] | –
Cc1sccc1Br | -9.44% [at 35.3 µM, active compounds read high] | –
